From PubChem BioAssay
In the library only some 21% were active in any assay of this set; here they are far more common.
Sm TGR inh – qHTS Assay for the Inhibitors of Schistosoma Mansoni Peroxiredoxins | Schistosoma mansoni thioredoxin glutathione reductase (TGR), Q962Y6 | purified TGR, DTNB reduction, TNB absorbance 405 nm | Potency, µM (series often up to 114 µM), inactives show at the highest dose activity change, negative = inhibition, actives largely listed as inhibitors | 360,000 tested, 3% active | AID 485364, 2010; note: potency is the fitted concentration of half-maximal effect; % is set by controls: 0 for no effect and ±100 for the full control effect; nearly all actives have a fitted effect of over 60% in size
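First, TGR (20 nM dispensed) and NADPH were mixed with compound. Second, a 15 min room-temperature incubation followed. Third, further NADPH and then DTNB were added to start the reaction. Finally, TNB absorbance was monitored kinetically.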
NS1 inh – qHTS Assay for Inhibitors of Influenza NS1 Protein Function; Potency, µM (highest dose often 46.1 µM), without a hit: top-dose activity, positive = more growth; 270,000 tested, 0.4% active; AID 2326, 2010; calls by dose curve; note: potency is the fitted concentration of half-maximal effect; actives are rising curves; nearly all actives have a fitted effect of over 50% in size
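Growth recovery, yeast-based: influenza A NS1 expressed in S. cerevisiae causes slow growth, and suppressors are detected by OD600. The parent strain without NS1 is used as positive control.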
CHX counter – Cycloheximide Counterscreen for Small Molecule Inhibitors of Shiga Toxin. max response, %. 300,000 tested, 12% active. cell reporter, cycloheximide protein synthesis inhibition counterscreen. AID 2314, 2010; in the data active = max response mostly above about 13%, no sharp cut-off; inactive = mostly below about 14%; note: read at 38.3 µM for the half of the compounds with a filed dose; 0% is about no effect
Shiga inhibitor – A qHTS for Small Molecule Inhibitors of Shiga Toxin | inhibition, % at 38.7 µM | Vero cells, Shiga toxin protein synthesis inhibition reporter | 290,000 tested, 9.2% active | AID 2315, 2010; in the data active = inhibition mostly above about 28%, no sharp cut-off; inactive = mostly below about 43%; note: 0% is about no effect
Pf growth 48h – Primary qHTS for delayed death inhibitors of the malarial parasite plastid, 48 hour incubation. P. falciparum luciferase growth in erythrocytes, 48 h. Potency, µM (titrated, usually from 28.7 µM), without a hit: top-dose activity change, negative = inhibition, most hits filed as inhibitors. AID 504832, 2011. 310,000 tested, 5.9% active; note: potency is the fitted concentration of half-maximal effect; % is set by controls: 0 for no effect and ±100 for the full control effect
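In quantitative HTS format, infected erythrocytes bearing luciferase-reporter parasites were treated for a single generation at 37 C. Luminescence after adding detection reagent served as the growth measure.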
Pf growth 96h – Primary qHTS for delayed death inhibitors of the malarial parasite plastid, 96 hour incubation; P. falciparum luciferase reporter growth, 96 h; 320,000 tested, 6.9% active; AID 504834, 2011; Potency, µM (titrated, usually from 28.7 µM), inactives show top-dose activity change, negative = inhibition, actives largely listed as inhibitors; note: potency is the fitted concentration of half-maximal effect; % is set by controls: 0 for no effect and ±100 for the full control effect
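P. falciparum expressing integrated firefly luciferase, in erythrocytes at 2% hematocrit, 0.05% parasitemia, incubated with compounds 96 h at 37 C, 5% CO2. Growth inhibition read as loss of luminescence; two-generation exposure targets delayed-death apicoplast inhibitors.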
An asterisk follows results filed as active; ? = inconclusive; . = no result shown; + = active, no number; [ ] = remark or other dose. Unless noted, calls come from the whole dose curve; as a rule, active = well fitted curve in the direction sought with a large enough effect; inconclusive = small, poorly fitted or top-dose-only effect, or another doubt; inactive = no such curve, though single readings can be large; an effect the other way counts as inactive or inconclusive.

SMILES | Sm TGR inh | NS1 inh | CHX counter | Shiga inhibitor | Pf growth 48h | Pf growth 96h
COC(=O)Cn1c(O)c(N=NC(=O)CNC(=O)COc2cccc(C)c2)c2ccccc21 | -3% | -9% | -2 | 12 | 11% | 38%
COc1ccc(-c2nc(CS(=O)CC(=O)NCc3cccnc3)c(C)o2)cc1 (stereo unspecified) | -33% | ? | -3 | -15 | . | 29%
Cc1ccc(NC(=O)c2ccc(S(=O)(=O)C(F)F)cc2)c(C)c1 | -5% | -3% | 28* | + | 25% | -5%
CCCCC(=O)Nc1cccc(-c2cn3ccccc3n2)c1 | ? | -7% | 29* | 108 | 41% | 65%
COc1cc(S(=O)(=O)n2ccnc2C(C)C)ccc1Br | 1% | . | . | . | . | .
CCN(CC)c1ccc(NC(=O)CCN2C(=O)c3ccccc3S2(=O)=O)c(C)c1 | -7% | . | . | . | -11% | 3%
COc1ccc(S(=O)(=O)N2CCN(C(=O)c3c(C)nn(-c4ccccc4)c3Cl)CC2)cc1 | -35% | -45% | 11 | -15 | 0% | 4.7µM*
C[C@]12CC[C@H](O)CC1=CC[C@H]1[C@@H]2CC[C@@]2(C)C(N(CCO)CCO)CC[C@@H]12 (stereo partly specified) | . | -8% | . | . | . | .
CCOc1ccc(-c2cc(C(=O)NCCCN3CCOCC3)c3ccccc3n2)cc1 | 0% | -8% | 23* | 40 | -5% | ?
O=c1[nH]c(Cc2cccs2)nc2ccccc12 | 5% | 5% | 10 | 9 | ? | 119%
c1ccc(OCCSc2nc3ccccc3[nH]2)cc1 | 6% | -18% | 26* | 21* | ? | 7.4µM*
O=C(NC(=S)NCC1CCCO1)c1ccccc1 (stereo unspecified) | -16% | 13% | 31* | 34* | 50% | 34%
O=C(Cn1cnc2ccccc2c1=O)Nc1ccc2c(c1)OCO2 | 5% | -19% | 56* | + | 131% | 132%
CC(=O)c1cccc(NC(=O)NCc2ccc3c(c2)OCO3)c1 | -8% | -10% | 13 | -6 | 1% | 3.7µM*
O=C(Nc1ccsc1C(=O)O)c1ccccc1 | 0% | 2% | 3 | 32 | 14% | 36%
CCCCNC(=O)COC(=O)c1ccc(NC(C)=O)cc1 | 2% | . | 1 | -5 | 15% | 9%
COc1cccc(NC(=O)/C=C/c2ccc([N+](=O)[O-])cc2)c1 | -29% | 0% | 39* | 47* | 37% | 16%
C/C=C/C=C\C(=O)Nc1cccc(C2=NOC3(C2)C[C@H](C(N)=O)N(C(=O)/C=C/C)C3)c1 (stereo partly specified) | 2.8µM* | 5% | -5 | -4 | 87% | 96%
O=C(Cn1c2[n+](c3ccc(C(F)(F)F)cc31)CCCCC2)c1ccc2c(c1)OCCO2 | -3% | 7% | 5 | -10 | ? | ?
CCOc1ccc(C(C)=O)cc1COc1ccc(C)nc1[N+](=O)[O-] | 10µM* | 9% | -5 | -17 | -6% | -15%
CC(=O)Nc1ccc(N/C=C/C(=O)c2ccc(Br)cc2)cc1 | -2% | 10% | -2 | 4 | 93% | 29%
O=C(Nc1ccc(O)cc1)c1ccc(C(=O)c2ccccc2)o1 | -1% | -5% | 23 | 55* | ? | .
CCOCCOC(=O)Cn1cnc2scc(-c3ccc(C)cc3)c2c1=O | 0% | 13% | -2 | -10 | -7% | ?
Nc1c(N(Cc2ccco2)C(=O)c2cccc(Cl)c2)c(=O)[nH]c(=O)n1Cc1ccccc1 | 40µM* | . | . | . | ? | ?
CCN(CC)S(=O)(=O)c1ccc(N2CCOCC2)c(NC(=O)c2ccc3c(c2)OCCO3)c1 | -2% | . | . | . | ? | ?
SMILES | Sm TGR inh | NS1 inh | CHX counter | Shiga inhibitor | Pf growth 48h | Pf growth 96h
CCN(CC)S(=O)(=O)c1cc(NC(=O)C(CC(C)C)NC(N)=O)ccc1C (stereo unspecified) | 10% | . | 0 | 15 | 7% | 33%[5.75 µM]
Cc1ccc(NC(=O)C(=O)c2c[nH]c3ccccc23)cc1 | 8% | -8% | 33* | 47* | 69% | 20%
CC1CCN(CCCCOc2ccccc2[N+](=O)[O-])CC1 | -22% | -8% | 1 | -9 | 7% | ?
O=C(CCCOc1ccccc1)Nc1cccc([N+](=O)[O-])c1 | -1% | 0% | 21* | 82* | 21% | 14%
O=C(O)CCCCCCCCCCCNC(=O)NC12CC3CC(CC(C3)C1)C2 | -7% | . | . | . | 30% | 2.1µM*
COc1cc(C(c2c(C)[nH][nH]c2=O)c2c(C)[nH][nH]c2=O)ccc1OCc1ccc([N+](=O)[O-])cc1 | 9% | 13% | 25* | 52 | ? | 146%
COc1ccccc1N(Cc1ccccc1)S(=O)(=O)c1cccc(C(=O)Nc2ncccc2C)c1 | 14% | . | . | . | 12µM* | ?
CCOC(=O)CN1NC2(CCC(C(C)(C)C)CC2)NC1=S (stereo unspecified) | 12% | 2% | 8 | -21 | -1% | 59%
COc1ccc(C)cc1NC(=S)N1CC(C)OC(C)C1 (stereo unspecified) | -4% | 1% | 1 | -15 | 5% | -1%
COc1cccc(CNC(=O)C2CCN(c3nc4ccc(Cl)cc4[nH]3)CC2)c1 | 6% | . | . | . | . | .
COC(=O)c1ccc(COC(=O)C(CCS(C)(=O)=O)N2C(=O)c3ccccc3C2=O)cc1 (stereo unspecified) | 0% | -17% | -1 | 7 | -9% | 6.6µM*
CCCCCC(=O)Nc1cccc(C2=NOC3(C2)C[C@@H](C(N)=O)N(C(=O)c2cc([N+](=O)[O-])cc([N+](=O)[O-])c2C)C3)c1 (stereo partly specified) | 8% | -32% | -2 | -9 | ? | ?
O=C(Nc1ccccc1N1CCOCC1)c1cc(=O)[nH]c2ccccc12 | -17% | . | . | . | ? | -19%
N=C1SC(c2ccccc2)C(=O)N1c1ncc(Cc2ccccc2)s1 (stereo unspecified) | 1% | 15% | 18* | 56* | ? | ?
CCC(NC(=O)CCl)c1ccc(C)cc1 (stereo unspecified) | ? | 1% | 6 | 25 | 5.9µM* | 1.3µM*
O=C(CNc1ccccc1)N/N=C/c1ccc([N+](=O)[O-])o1 | ? | -4% | 1 | 19 | 3.7µM* | 2.6µM*
C=Cc1cc2c(s1)c1cnn(Cc3ccccc3F)c(=O)c1n2C | . | . | -4 | -6 | . | .
CCOc1ccc2oc(C(=O)OCC(=O)NC3CCCC3)c(C)c2c1 | 0% | . | . | . | -18% | -14%
COc1ccc(C2CC(c3ccccc3)=NN2c2ccc(Cl)c(C(=O)O)c2)cc1 (stereo unspecified) | 6% | 10% | 26* | 45* | -1% | ?
Cc1cccc(NC(=O)C2CCCN(S(=O)(=O)c3cccc4nonc34)C2)c1C (stereo unspecified) | -7% | . | . | . | . | .
O=C(Nc1nc(-c2ccccn2)cs1)c1ccc2c(c1)OCCO2 | 0% | 9% | 44* | 62* | 220% | ?
CC1(C)Cc2c(C#N)c(NCCN3CCOCC3)nc(-c3ccco3)c2CO1 | 35µM* | 10% | -2 | -10 | 13µM* | 10µM*
